Hits are enriched below; roughly 4.6% of the tested compounds scored in any of these assays.
D1 ag – activates the human D1 dopamine receptor | P21728 | HEK293 T-REx D1 cells, calcium flux, agonist mode | activation, % at 2 µM | 360,000 tested, 1% active | AID 504660; in the data active = activation above about 30%; note: 0% is about no effect
Target sequence (P21728 whole entry, looked up): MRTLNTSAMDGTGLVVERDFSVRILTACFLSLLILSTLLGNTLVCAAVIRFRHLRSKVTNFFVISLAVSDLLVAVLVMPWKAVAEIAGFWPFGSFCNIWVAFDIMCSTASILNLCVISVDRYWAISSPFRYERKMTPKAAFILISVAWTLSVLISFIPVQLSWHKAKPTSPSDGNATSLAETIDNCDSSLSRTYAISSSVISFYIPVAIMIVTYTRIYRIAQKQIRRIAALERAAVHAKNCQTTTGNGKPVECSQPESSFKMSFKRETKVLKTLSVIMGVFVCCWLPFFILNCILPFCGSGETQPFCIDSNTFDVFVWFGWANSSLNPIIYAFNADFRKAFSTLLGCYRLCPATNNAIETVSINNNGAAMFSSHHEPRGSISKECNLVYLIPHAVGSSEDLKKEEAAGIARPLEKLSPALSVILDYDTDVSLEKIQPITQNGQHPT
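Inducible HEK293 T-REx D1 cells, force-coupled to calcium signalling, were plated at 4000 cells/well with tetracycline and held overnight at 30 C. After no-wash calcium dye loading, compound-evoked calcium rise over 180 s flagged agonists.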
TRHR agonist-1 – TRH receptor (human) agonism; P34981; TRHR cells, calcium flux fluo-8, FDSS agonist mode; activation, % at 2 µM; 360,000 tested, 0.18% active; AID 493084; in the data active = activation above about 30%; note: 0% is about no effect
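In this calcium-flux screen, cells bearing human TRHR are dye-loaded with fluo-8, baselined for 10 cycles, then exposed to library compounds; positive kinetic calcium responses during the agonist phase mark hits, with TRH as control.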
TRHR enhancer-1 – allosteric enhancers of human TRH receptor. P34981. TRHR cells, fluo-8 calcium fluorescence, EC20 TRH enhancement. enhancement, % at 2 µM. 360,000 tested, 0.66% active; in the data active = enhancement above about 30%; note: 0% is about no effect
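TRHR-expressing cells loaded with fluo-8 calcium dye were read kinetically (ex 480/em 530) during compound addition, then stimulated with an EC20 of TRH (10 nM final). Enhancement of the Gq-mediated intracellular calcium response was scored.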
D1 PAM – enhances dopamine response at the human D1 receptor; 360,000 tested, 0.036% active; HEK293 TREx D1 cells, calcium flux, dopamine EC20 potentiation; potentiation, % at 10 µM; P21728; in the data active = potentiation above about 30%; note: 0% is about no effect
D1 antagonist – blocks dopamine activation of the human D1 receptor; P21728; HEK293 TREx D1 cells, calcium flux, dopamine EC80; hits give low values; activity change, negative = inhibition, % at 10 µM; 360,000 tested, 3.2% active; in the data active = activity change below about -30%; note: % is set by controls: 0 for no effect and ±100 for the full control effect
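Antagonism measured as reduced calcium response to an EC80 dopamine addition following 180 s compound pre-read; cells were inducible HEK293 Trex D1 plated overnight at 30 C, read kinetically at 1 cycle/sec.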
TRHR enhancer-2 – confirmation of human TRH receptor allosteric enhancers; shares compounds with TRHR enhancer-1; TRH receptor cell assay, enhancer confirmation qHTS; activity change, negative = inhibition, % at 46.1 µM; 970 tested, under 10 active;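 note: compound effect scored on response to added TRH at EC20 of 10 nM; 0% is about no effect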
TRHR agonist-2 – confirmation of human TRH receptor agonists; shares compounds with TRHR enhancer-1; TRHR-expressing cells, agonist activation read-out; Potency, µM (doses to about 46.1 µM), without a hit: top-dose activation, actives largely listed as activators; 970 tested, 8% active; AID 493078; note: potency is the fitted concentration of half-maximal effect; 0% is about no effect; nearly all actives have a fitted effect of over 75% in size
The depositor's hits bear a star; u = inconclusive; x = not tested or not shown; ! = not active in a repeat. Unless noted, calls come from the whole dose curve; as a rule, active = well fitted curve in the direction sought with a large enough effect; inconclusive = small, poorly fitted or top-dose-only effect, or another doubt; inactive = no such curve, though single readings can be large; an effect the other way counts as inactive or inconclusive.

SMILES	D1 ag	TRHR agonist-1	TRHR enhancer-1	D1 PAM	D1 antagonist	TRHR enhancer-2	TRHR agonist-2
O=C(c1ccc(C(F)(F)F)cc1)C1CCCN(C(=O)CN2CCCC2=O)C1 (stereo unspecified)	0	0	56*	-2	22	-3	4%
CCN(CC(=O)Nc1ccccc1C(F)(F)F)C(=O)CCc1nc2ccccc2c(=O)[nH]1	1	0	4	11	8	x	x
O=C(COc1ccc(Cl)cc1)NCc1nnc(SCC(=O)Nc2ccccc2F)o1	0	0	44*	-4	-10	2	0%
CC1(C)CN=C(N(Cc2ccccc2)C(=O)Nc2ccccc2)S1	11	3	42*	-3	2	4	u
Cc1csc(NC(=O)CSc2nc(=O)[nH]c3c2CCCC3)n1	6	0	66*	-3	11	-7	1%
COc1ccc(OC)c(CNC(=O)c2ccc(Sc3ccc(C)cc3)c(N)c2)c1	-3	0	1	0	0	x	x
O=C1c2nc3cc(-c4ccco4)[nH]n3c(=O)c2CN1C1CCCCC1	3	-1	-3	3	1	x	x
CCOC(=O)C(NC(=O)c1ccccc1)(OCc1ccc(F)cc1)C(F)(F)F (stereo unspecified)	-1	0	-2	-7	-12	x	x
O=C(Cc1ccccc1)NCC(=O)N1CCCCC1	3	1	43*	0	12	-3	1%
NS(=O)(=O)c1ccc(CCNC(=O)C2CCC(Cn3c(=S)[nH]c4ccccc4c3=O)CC2)cc1 (stereo unspecified)	2	-1	41*	0	-18	3	-1%
COc1cccc(/C=C2\SC(=S)N(C(C)C(=O)NC3C=CS(=O)(=O)C3)C2=O)c1 (stereo unspecified)	0	0	50*	-3	-15	5	2%
COc1cc(C#N)c(NC(=O)CN2CCC(C(N)=O)CC2)cc1OC	6	0	61*	5	-1	-5	6%
Cc1cccc(NC(=O)Cn2c(=O)n(CCCCCC(=O)NCc3ccccc3)c(=O)c3sccc32)c1	3	-1	-4	-1	-9	x	x
CCN(CC)c1nc(N2CCN(CCO)CC2)nc2ccccc12	3	0	-3	0	-5	x	x
CN1CCN(C(=O)CSc2ccc(Cl)cc2)CC1	0	0	43*	-3	10	6	0%
Nc1nc(SCc2c(Cl)cccc2Cl)n[nH]1	0	-1	45*	-9	-23	1	4%
CC(CC(=O)Nc1ccc(-c2ccno2)cc1)n1cccn1 (stereo unspecified)	1	0	1	-6	-11	x	x
CCCCOc1ccc(C(=O)NCC(=O)NCCOc2ccccc2OC)cc1	1	0	74*	-2	8	11	5%
Cc1cc(NC(=O)c2ccc(-c3ccc(F)c(Cl)c3)o2)no1	2	0	-3	-3	4	x	x
CC1CC(C)CN(C(=O)CN2C(=O)NC(C)(C)C2=O)C1 (stereo unspecified)	4	1	14	3	0	x	x
CN1CCN(c2ccc(S(=O)(=O)N3CCCCC3)cc2N)CC1	4	2	60*	3	5	1	-1%
CCc1nc(-c2cc(S(=O)(=O)N3CCN(c4ccccc4F)CC3)ccc2OC)no1	7	0	-3	-5	5	x	x
O=C(N/N=C/c1c(O)n(-c2ccccc2Cl)c(=O)c2ccccc12)c1cccnc1	28	29	40*	0	1	8	u
CN(c1ccc(C(=O)N2CCN(c3ccc(F)cc3)CC2)cc1)S(C)(=O)=O	-1	1	56*	-5	0	-6	-1%
CCN(CC)C(=S)Nc1c(C)n(C)n(-c2ccccc2)c1=O	2	0	-1	-3	10	x	x
SMILES	D1 ag	TRHR agonist-1	TRHR enhancer-1	D1 PAM	D1 antagonist	TRHR enhancer-2	TRHR agonist-2
CCn1c(CC(=O)Nc2ccccc2)n[nH]c1=S	3	0	52*	0	7	0	-1%
CCCCCn1nc(-c2ccccc2)c2nc3ccccc3nc21	37*	26	10	7	21	2	16µM*
CCCCNC(=O)CNC(=S)N(Cc1cc(OC)c(OC)c(OC)c1)C1CCCC1	0	0	3	-6	21	x	x
COc1ccc(-c2cc(C(=O)Nc3cc(C)nn3-c3ccccc3)no2)cc1OC	0	0	57*!	-2	-2	-7	2%
CCCC(=O)NC(C)c1nc2ccccc2n1CC (stereo unspecified)	2	0	45*	-8	0	-6	0%
CN1C(=O)c2cccc3c(N(C)C)ccc(c23)C1=O	60*	44*	8	2	-2	7	16µM*
CC(C)(/C=N/O)/[N+]([O-])=C/C=[N+](\[O-])C(C)(C)/C=N/O	3	0	-1	10	1	x	x
CCCSc1n[nH]c(NC(C)=O)n1	2	0	1	-2	-5	x	x
Cc1ccc(S(=O)(=O)NCc2ccc(C(=O)NC3CC3)cc2)cc1	2	0	-1	-3	-6	x	x
Cc1[nH]nc2c1C(c1cnn(C)c1)C(C#N)=C(N)O2 (stereo unspecified)	4	1	55*	-2	-5	-1	-1%
CC(=O)Nc1ccc(C(=O)OCC(=O)NCCC2=CCCCC2)cc1	3	0	5	-8	12	x	x
Cc1ccc(-c2c(C)sc3nc[nH]c(=O)c23)cc1C	2	-1	47*	-21	-35*	0	1%
COc1ccc(Cn2c(C(=O)O)c(CNCc3ccccc3F)c3ccc(OC)cc32)cc1	0	0	9	-2	13	x	x
CC1CCCC(C)N1C(=O)CSc1nnc(-c2cccs2)o1 (stereo unspecified)	-3	0	-8	-1	20	x	x
CCN(CC)CCCNC(=S)N1CCN(c2nc(-c3ccccc3)cs2)CC1	29	2	42*	-19	-37*	-9	u
O=C(NC1CCN(Cc2nnnn2CCc2ccccc2)CC1)c1ccccc1F	1	0	-3	-7	7	x	x
O=C(NCc1cccs1)Nc1cc(Cl)ccc1Cl	16	-4	41*	-9	1	-5	3%
Cc1ccc2c(c1)c(Sc1ccccc1)c(CC(=O)O)n2C	3	99*	20	8	8	-7	1%
CCOC(=O)c1cc(-c2ccccc2)n(CC(=O)NC(C)(C)C)c1C	-1	-2	57*	-2	5	-11	0%
